Among all 5,500 compounds or so, about 2,000 (36%) were called active. Roughly 18% stayed inconclusive and do not appear here. Rule as the data show it: active = normalized growth mostly below about 0.91 (no sharp cut-off); inconclusive = no clear call, values can overlap the other calls; inactive = mostly above about 0.92. This is one part of the list.
Test: chemical genetic growth profiling, strain panel (AID 1159580);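 also: tested at 20 µM; growth read once vehicle control cultures reached saturation at 30 °C; 1 = growth at the plate median or of vehicle wells; lower values mean less growth of the strain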
Details: growth OD
[1] = S. cerevisiae deletion strains, locus YAL013W, strain DEP1, active compounds read low
[2] = S. cerevisiae deletion strains, locus YBR229C, strain ROT2, active compounds read low
[3] = S. cerevisiae deletion strains, locus YCL061C, strain MRC1, active compounds read low
[4] = S. cerevisiae deletion strains, locus YDL101C, strain DUN1, active compounds read low
[5] = S. cerevisiae deletion strains, locus YDR150W, strain NUM1, active compounds read low
[6] = S. cerevisiae deletion strains, locus YEL061C, strain CIN8, active compounds read low
[7] = S. cerevisiae deletion strains, locus YGR078C, strain PAC10, active compounds read low
[8] = S. cerevisiae deletion strains, locus YHR030C, strain SLT2, active compounds read low
[9] = S. cerevisiae deletion strains, locus YHR087W, strain rtc3, active compounds read low
[10] = S. cerevisiae deletion strains, locus YJR043C, strain POL32, active compounds read low
[11] = S. cerevisiae deletion strains, locus YJR075W, strain HOC1, active compounds read low
[12] = S. cerevisiae deletion strains, locus YLR039C, strain RIC1, active compounds read low
[13] = S. cerevisiae deletion strains, locus YLR058C, strain SHM2 (second series), active compounds read low
[14] = S. cerevisiae deletion strains, locus YLR085C, strain ARP6, active compounds read low
[15] = S. cerevisiae deletion strains, locus YLR262C, strain YPT6, active compounds read low
[16] = S. cerevisiae deletion strains, locus YML094W, strain GIM5, active compounds read low
[17] = S. cerevisiae deletion strains, locus YMR219W, strain ESC1, active compounds read low
[18] = S. cerevisiae deletion strains, locus YMR263W, strain SAP30, active compounds read low
[19] = S. cerevisiae deletion strains, locus YMR307W, strain GAS1, active compounds read low
[20] = S. cerevisiae deletion strains, locus YNL153C, strain GIM3, active compounds read low
[21] = S. cerevisiae deletion strains, locus YNL298W, strain CLA4 (second series), active compounds read low
[22] = S. cerevisiae deletion strains, locus YNL322C, strain KRE1, active compounds read low
[23] = S. cerevisiae deletion strains, locus YNR030W, strain Alg12, active compounds read low
[24] = S. cerevisiae deletion strains, locus YPL055C, strain LGE1, active compounds read low
[25] = S. cerevisiae deletion strains, locus YPL241C, strain CIN2, active compounds read low
[26] = S. cerevisiae deletion strains, locus YPR135W, strain CTF4, active compounds read low
[27] = S. cerevisiae strains, strain wild type, active compounds read low
[28] = S. cerevisiae deletion strains, locus YHR079C, strain IRE1, active compounds read low
[29] = S. cerevisiae deletion strains, locus YJL095W, strain BCK1, active compounds read low
[30] = S. cerevisiae deletion strains, locus YJR066W, strain TOR1, active compounds read low
[31] = S. cerevisiae deletion strains, locus YLR113W, strain HOG1, active compounds read low
[32] = S. cerevisiae deletion strains, locus YNL183C, strain NPR1, active compounds read low
[33] = S. cerevisiae deletion strains, locus YOR231W, strain MKK1, active compounds read low
[34] = S. cerevisiae deletion strains, locus YPL256C, strain CLN2, active compounds read low

Measured: normalized growth

Cc1cc(=O)n2[nH]cc(C#N)c2n1
inactive: [1] 1 | [2] 1 | [3] 1.02 | [4] 1.01 | [5] 1.04 | [6] 0.999 | [7] 1.01 | [8] 1.09 | [9] 1.01 | [10] 1.02 | [11] 0.995 | S. cerevisiae deletion strains, locus YKL190W, strain CNB1, active compounds read low 0.981 | [12] 1.01 | [13] 1 | [14] 1 | [15] 1.04 | [16] 0.995 | [17] 0.994 | [18] 1.04 | [19] 0.968 | [20] 1.02 | [21] 1.01 | [22] 1 | [23] 1.01 | [24] 1.06 | [25] 0.99 | [26] 1.09 | [27] 0.993

CSC(=CC(=O)c1ccc(Cl)cc1)SC
active: [1] 0.884 | [2] 0.867 | [3] 0.848 | [4] 0.836 | S. cerevisiae deletion strains, locus YDL134C, strain PPH21, active compounds read low 0.747 | [6] 0.74 | [7] 0.872 | S. cerevisiae deletion strains, locus YGR229C, strain SMI1, active compounds read low 0.884 | [8] 0.218 | [9] 0.829 | S. cerevisiae deletion strains, locus YJL187C, strain SWE1, active compounds read low 0.869 | [10] 0.874 | [11] 0.828 | [12] 0.421 | [13] 0.836 | [14] 0.394 | [15] 0.431 | [16] 0.79 | [17] 0.889 | [18] 0.874 | [19] 0.286 | S. cerevisiae deletion strains, locus YNL128W, strain TEP1, active compounds read low 0.888 | [20] 0.879 | [21] 0.645 | [22] 0.895 | [23] 0.765 | [24] 0.771 | [25] 0.685 | [26] 0.352 | [27] 0.811
inactive: [5] 0.888

COC1=C(O)C(=O)c2c(cc3oc(C(C)=O)c(O)c3c2O)C1=O
inactive: [8] 0.986 | [28] 1.01 | [29] 1.03 | [30] 0.957 | [31] 1.04 | [32] 0.973 | [33] 0.999 | [34] 0.973

Cc1csc(NC(=O)Nc2ccc(C(F)(F)F)cc2)c1Cl
active: [31] 0.675 | [34] 0.724
inactive: S. cerevisiae deletion strains, locus YAR019C, strain CDC15, active compounds read low 0.958 | S. cerevisiae deletion strains, locus YBL105C, strain PKC1, active compounds read low 0.96 | S. cerevisiae deletion strains, locus YBR135W, strain CKS1, active compounds read low 0.948 | S. cerevisiae deletion strains, locus YBR136W, strain MEC1, active compounds read low 0.957 | S. cerevisiae deletion strains, locus YBR160W, strain CDC28, active compounds read low 0.943 | S. cerevisiae deletion strains, locus YDL017W, strain CDC7, active compounds read low 0.954 | S. cerevisiae deletion strains, locus YDL028C, strain MPS1, active compounds read low 0.962 | [4] 0.988 | S. cerevisiae deletion strains, locus YDL108W, strain KIN28, active compounds read low 0.948 | S. cerevisiae deletion strains, locus YDL132W, strain cdc53, active compounds read low 0.969 | S. cerevisiae deletion strains, locus YDL214C, strain PRR2, active compounds read low 0.836 | S. cerevisiae deletion strains, locus YDR052C, strain DBF4, active compounds read low 0.961 | S. cerevisiae deletion strains, locus YDR054C, strain cdc34, active compounds read low 0.949 | S. cerevisiae deletion strains, locus YDR226W, strain ADK1, active compounds read low 0.96 | S. cerevisiae deletion strains, locus YDR477W, strain SNF1, active compounds read low 0.905 | S. cerevisiae deletion strains, locus YER123W, strain YCK3, active compounds read low 0.802 | S. cerevisiae deletion strains, locus YER133W, strain GLC7, active compounds read low 0.897 | S. cerevisiae deletion strains, locus YFL009W, strain cdc4, active compounds read low 0.951 | S. cerevisiae deletion strains, locus YFL029C, strain CAK1, active compounds read low 0.946 | S. cerevisiae deletion strains, locus YFR003C, strain YPI1, active compounds read low 0.957 | S. cerevisiae deletion strains, locus YFR019W, strain FAB1, active compounds read low 0.884 | S. cerevisiae deletion strains, locus YFR028C, strain CDC14, active compounds read low 0.945 | S. cerevisiae deletion strains, locus YGR040W, strain KSS1, active compounds read low 0.892 | S. cerevisiae deletion strains, locus YGR052W, strain FMP48, active compounds read low 0.884 | S. cerevisiae deletion strains, locus YGR092W, strain DBF2, active compounds read low 0.861 | [8] 0.858 | [28] 0.815 | S. cerevisiae deletion strains, locus YHR082C, strain KSP1, active compounds read low 0.873 | S. cerevisiae deletion strains, locus YHR205W, strain SCH9, active compounds read low 0.78 | S. cerevisiae deletion strains, locus YIL147C, strain SLN1, active compounds read low 0.958 | [29] 0.832 | S. cerevisiae deletion strains, locus YJL128C, strain PBS2, active compounds read low 0.891 | S. cerevisiae deletion strains, locus YJL157C, strain FAR1, active compounds read low 0.849 | S. cerevisiae deletion strains, locus YJR016C, strain ILV3, active compounds read low 0.95 | S. cerevisiae deletion strains, locus YJR066W, strain TOR1 (second series), active compounds read low 0.854 | [30] 0.92 | S. cerevisiae deletion strains, locus YKL048C, strain ELM1, active compounds read low 0.892 | S. cerevisiae deletion strains, locus YKL067W, strain YNK1, active compounds read low 0.831 | S. cerevisiae deletion strains, locus YKL101W, strain HSL1, active compounds read low 0.831 | S. cerevisiae deletion strains, locus YKL193C, strain SDS22, active compounds read low 0.951 | S. cerevisiae deletion strains, locus YKL203C, strain TOR2, active compounds read low 0.957 | S. cerevisiae deletion strains, locus YLR133W, strain CKI1, active compounds read low 0.823 | S. cerevisiae deletion strains, locus YLR403W, strain SFP1, active compounds read low 0.871 | S. cerevisiae deletion strains, locus YML070W, strain DAK1, active compounds read low 0.802 | S. cerevisiae deletion strains, locus YMR001C, strain CDC5, active compounds read low 0.954 | S. cerevisiae deletion strains, locus YMR205C, strain PFK2 (second series), active compounds read low 0.833 | S. cerevisiae deletion strains, locus YMR277W, strain FCP1, active compounds read low 0.966 | S. cerevisiae deletion strains, locus YNL006W, strain LST8, active compounds read low 0.968 | S. cerevisiae deletion strains, locus YNL020C, strain ARK1, active compounds read low 0.823 | S. cerevisiae deletion strains, locus YNL161W, strain CBK1, active compounds read low 0.957 | [32] 0.829 | S. cerevisiae deletion strains, locus YNL207W, strain RIO2, active compounds read low 0.945 | S. cerevisiae deletion strains, locus YNL222W, strain SSU72, active compounds read low 0.95 | S. cerevisiae deletion strains, locus YNL307C, strain MCK1 (second series), active compounds read low 0.84 | S. cerevisiae deletion strains, locus YOL078W, strain AVO1, active compounds read low 0.946 | S. cerevisiae deletion strains, locus YOL136C, strain PFK27, active compounds read low 0.801 | S. cerevisiae deletion strains, locus YOR061W, strain CKA2, active compounds read low 0.842 | S. cerevisiae deletion strains, locus YOR119C, strain RIO1, active compounds read low 0.942 | [33] 0.762 | S. cerevisiae deletion strains, locus YOR329C, strain SCD5, active compounds read low 0.962 | S. cerevisiae deletion strains, locus YPL031C, strain PHO85, active compounds read low 0.892 | S. cerevisiae deletion strains, locus YPL153C, strain RAD53, active compounds read low 0.88 | S. cerevisiae deletion strains, locus YPL204W, strain HRR25, active compounds read low 0.868 | S. cerevisiae deletion strains, locus YPL209C, strain IPL1, active compounds read low 0.946 | S. cerevisiae deletion strains, locus YPR025C, strain CCL1, active compounds read low 0.966 | S. cerevisiae deletion strains, locus YPR106W, strain ISR1, active compounds read low 0.932 | S. cerevisiae deletion strains, locus YPR111W, strain DBF20, active compounds read low 0.927 | S. cerevisiae deletion strains, strain NNK1, active compounds read low 0.93 | S. cerevisiae deletion strains, strain TSCII, active compounds read low 0.945

From PubChem BioAssay AID1159580 (chemical genetic matrix, 2015)
